Sampled rows, rich in hits. Any-hit rate of the full collection: about 0.3%.
NPYLR7 ag: activates Aedes aegypti NPYLR7 receptor; activation, % at 10 µM; HEK293T NPYLR7/Galpha15, GCaMP6s calcium fluorescence; actives 0.15% (n = 270,000); in the data active means activation above about 40%;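 further: 0% = vehicle and 100% = reference agonist at the receptor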
hcGAS lum: inhibitors of human cGAS; Q8N884; recombinant h-cGAS, ATP depletion, Kinase-Glo luminescence; inhibition, % at 12.5 µM; actives 0.081% (n = 290,000);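 further: 0% = vehicle reaction and 100% = reaction without DNA for no activity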
mcGAS inh: inhibitors of mouse cGAS | Q8C6L5 | recombinant cGAS, Kinase-Glo ATP depletion luminescence | inhibition, % at 12.5 µM | actives 0.15% (n = 160,000) | AID 1259399;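 further: 0% = negative control wells and 100% = reference inhibitor with no enzyme activity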
Target sequence (Q8C6L5 whole entry, looked up): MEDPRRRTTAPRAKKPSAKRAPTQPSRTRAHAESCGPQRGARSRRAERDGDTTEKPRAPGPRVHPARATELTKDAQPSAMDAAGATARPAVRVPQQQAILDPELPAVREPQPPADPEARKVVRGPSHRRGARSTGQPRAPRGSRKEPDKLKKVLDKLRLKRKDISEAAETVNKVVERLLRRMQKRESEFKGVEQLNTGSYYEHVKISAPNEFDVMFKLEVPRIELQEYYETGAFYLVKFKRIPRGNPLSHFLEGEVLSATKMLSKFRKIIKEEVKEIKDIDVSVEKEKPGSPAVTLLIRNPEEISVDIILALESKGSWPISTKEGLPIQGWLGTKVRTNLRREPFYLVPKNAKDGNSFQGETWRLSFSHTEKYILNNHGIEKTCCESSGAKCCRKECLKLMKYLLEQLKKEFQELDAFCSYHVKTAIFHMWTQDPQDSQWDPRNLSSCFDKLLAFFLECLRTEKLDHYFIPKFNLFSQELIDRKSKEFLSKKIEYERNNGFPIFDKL
* = called active by the depositor; x = no result shown. Unless noted, no stated cut-off is given here; in the data, active means inhibition above about 40%; inactive means the rest.

SMILES	NPYLR7 ag	hcGAS lum	mcGAS inh
CC(C)CNC(=O)CN(C)C(=O)c1csc(Nc2cc(Cl)ccc2Cl)n1	3	166*	x
N#CC1C(=N)SC(=N)C(C#N)C1c1ccccc1I (stereo not drawn)	36	9	x
O=C(CSc1nc(=O)n2ccccc2n1)N1CCCCC1	0	-11	-8
O=C(Nc1nnc(SCC2CC2)s1)C1CCCC1	-5	-4	-4
CC1(C)C2CCC1(CS(=O)(=O)NNc1ccnc3cc(Cl)ccc13)C(=O)C2 (stereo not drawn)	-5	-2	0
CCCCCCCCCCCCNC(=O)c1c(O)c2ccccc2[nH]c1=O	-3	45*	-3
Clc1cc2c(c(CSc3nnnn3-c3ccccc3)c1)OCOC2	6	72*	-2
COc1cccc(C2c3[nH]c4ccccc4c3CCN2C(=O)CCc2cnn(C)c2)c1OC (stereo not drawn)	1	-5	-2
Clc1cc2c(c(CSc3nnc(-c4ccccc4)o3)c1)OCOC2	0	-4	-4
Cc1ccc(-n2[nH]c(C(=O)Nc3ccnc4ccnn34)cc2=O)cc1	-1	68*	-7
O=C(NCCc1ccco1)C1CCCN(C2CCN(C(=O)C3CC3)CC2)C1 (stereo not drawn)	2	-9	x
O=C(O)C1(C(=O)O)CCC1.[NH2-].[NH2-].[Pt+2]	2	0	-4
NCCNc1ccc2c3c(cccc13)C(=O)N(c1ccc(Cl)cc1)C2=O	104*	4	x
COC(=O)c1c(C)[nH]c(C(=O)OCC(=O)N2CCCCCC2)c1C	13	-16	0
COCc1cc(C)nc(NN=Cc2ccc(-c3ccc(Br)cc3)o2)c1C#N	-25	2	1
CC(C)OC(=O)C(C(=O)C(F)(F)F)c1cc(NS(=O)(=O)c2ccc(Cl)cc2)ccc1O (stereo not drawn)	44*	-7	x
O=c1[nH]c(CCl)nc2c1cnn2Cc1ccccc1	12	-9	54*
COc1cccnc1N(C)S(=O)(=O)c1cccc2ncccc12	0	-5	x
CC1C(=O)N(c2ccc(F)c(Cl)c2)CCN1C(=O)Cc1ccccc1 (stereo not drawn)	-2	-4	-4
CCOC(=O)c1c(-c2ccccc2)csc1N=Cc1nc(-c2ccco2)oc1O	141*	-8	-8
O=C(CSc1nc(=O)n(CCCO)c2c1CCCC2)Nc1cccc([N+](=O)[O-])c1	-3	-6	47*
O=[N+]([O-])c1ccc2c(c1)S(=O)(=O)C=C2	8	2	86*
CCNC(=O)C1CCCN(c2nc3c(-c4ccc(C)cc4)csc3c(=O)[nH]2)C1 (stereo not drawn)	-9	1	x
Cc1cc(C=C2Sc3ccccc3N2C)cc(C)[n+]1N1CCN(C)CC1	47	9	x
Cc1ccc(Cl)cc1NC(=O)Cn1c2ccccc2c(=O)c2ccccc21	-1	1	x
SMILES	NPYLR7 ag	hcGAS lum	mcGAS inh
CC(Cn1ccnc1)NC(=O)c1ccccc1N(C)C(=O)c1cccs1 (stereo not drawn)	5	-2	x
O=C(NCCn1nc(-c2ccco2)ccc1=O)C(c1ccccc1)c1ccccc1	-5	6	-7
CCOC(=O)CN1C(=O)SC(=Cc2ccc(Br)o2)C1=O	-2	-8	-5
CN1CCc2c(sc(NC(=O)Cc3ccccc3)c2-c2nc3ccccc3s2)C1	45*	0	-4
COc1cc(OC)cc(C(=O)Oc2c(S(=O)(=O)c3ccc(C)cc3)c(C)nn2C(C)(C)C)c1	1	-4	-6
N#CC1C(=N)SC(=N)C(C#N)C1c1cccc(Cl)c1 (stereo not drawn)	2	-2	12
CC(C)CC(=O)N1CCCC(OCc2ccc(F)c(F)c2)C1 (stereo not drawn)	-2	-6	x
COc1ccc(/C=C2\Oc3cc(OCC(N)=O)ccc3C2=O)cc1	3	-1	x
CC(=O)N1CCN(CC(=O)N2N=C(c3ccccc3F)CC2c2ccc(Cl)cc2)CC1 (stereo not drawn)	4	-4	-4
Cc1ccccc1CO[C@]1(C(=O)NC2CC2)CC(OCc2cccc(Cl)c2)[C@H](O)[C@H](O)C1 (stereo partly drawn)	31	-5	-3
COc1ccc(-n2c(C)nnc2SCc2ccc(C(=O)NCc3ccc4c(c3)OCO4)cc2)cc1	-5	-3	-7
CCCCCn1c(=O)c2c(nc3n2CCN3c2ccc(Cl)cc2)n(C)c1=O	10	-5	-8
O=[N+]([O-])c1ccc(N2N=C(c3ccccc3)CC2c2ccc(F)cc2)cc1 (stereo not drawn)	1	-5	x
Cc1nn(CC(=O)NC2CC2)c(C)c1S(=O)(=O)N1CCOCC1	0	-11	x
FC(F)(F)c1ccc(-c2nc3ccc(Cl)cn3c2NCc2ccccc2)cc1	47*	-7	-8
CCCCN(CC(=O)N1c2ccccc2-n2cccc2C1c1ccc(C)cc1)C(=O)/C=C/c1ccccc1 (stereo not drawn)	26	2	-1
COCCNC(=O)[C@H]1C[C@@H](O)[C@H](O)[C@@H]2N=C(Nc3ccc(OC(F)(F)F)cc3)S[C@@H]21	-11	-4	-8
O=c1cc(-c2ccccc2)[nH]n1-c1nc2ccccc2s1	-7	55*	30
Cc1c(C(=O)Nc2nccs2)nnn1-c1ccc(C(C)C)cc1	-4	-4	-8
CCOc1cc(/C=C2/Oc3cc(O)ccc3C2=O)cc(Cl)c1OCC(=O)N(C)C	150*	-5	x
O=c1[nH]cnc2c1C(c1cccc([N+](=O)[O-])c1)c1c(nc[nH]c1=O)O2	0	-8	-7
O=C1NC(=S)C(=Cc2cccnc2)S1	5	-2	x
COc1ccc(Br)cc1S(=O)(=O)NNC(=O)c1cccn1C	-8	-11	-4
Cc1cc(C)c(C)c(OCCCNC(=O)N2CCN(S(=O)(=O)c3ccccc3[N+](=O)[O-])CC2)c1	17	-7	-5
CCCCc1nn2c(N)c(C=C3C=CC(=O)C(OCC)=C3)c(=O)nc2s1	39	-2	x
SMILES	NPYLR7 ag	hcGAS lum	mcGAS inh
CCOCCCNC(=O)c1cc(NC(=O)Nc2ccc(C)cc2C)ccc1N1CCC(Cc2ccccc2)CC1	12	-4	-4
COc1ccc(NC(=O)C2C=CCN2)cc1NC(=O)c1ccco1 (stereo not drawn)	64*	-6	-18
CC1=NN(c2cccc(C(=O)O)c2)C(=O)/C1=C\c1ccc(-c2cc([N+](=O)[O-])ccc2O)o1	-17	5	8
CCN(CC)c1ccc2c(-c3ccccc3C(=O)O)c3ccc(=[N+](CC)CC)cc-3oc2c1	44*	-49	-28
CCOc1cc(/C=C2/NC(=S)NC2=O)cc(Br)c1O	52*	4	5
OC[C@H]1OC([S-])[C@H](O)[C@@H](O)[C@@H]1O.[Au+] (stereo partly drawn)	-8	68*	57*
N#Cc1c(N)nc(SCC(=O)c2ccccc2)c(C#N)c1-c1ccc(O)cc1	-4	-1	-3
CC(C)N1CCc2c(sc(NC(=O)c3ccc([N+](=O)[O-])o3)c2-c2nc3ccccc3s2)C1	-3	-3	-6
COc1cccc(C=CC(=O)c2ccc(OC)c(OC)c2)c1	-1	-7	39
O=C1C(Cl)=C(N2CCOCC2)C(=O)N1c1ccccc1F	8	-5	x
CCOC(=O)C1=C(C)NC(C)=C(C(=O)OCC)C1c1cc(Cl)ccc1OC(F)F	50*	-6	-3
COc1cc(C=CC(=O)c2ccc3c(c2)OCCO3)cc(Br)c1O	145*	-10	-6
O=C(NCCCn1c(=O)[nH]c2ccccc21)Nc1cccc(F)c1	24	-2	-4
O=C(NC1CCCCC1)c1cc(-c2ccccc2F)nn1-c1ccccc1	19	-8	-4
